Inconclusive results are not listed. The source made the active and inactive calls. Rule for the calls, unless noted: active = hit-call score of the fitted dose curve at least 0.9, where 1 is the maximum; inactive = score below 0.9.
What was measured:
[1] = read-out: NAD(P)H dehydrogenase [quinone] 1 (NQO1), NQO1 (gene 1728); assay: LTEA_HepaRG_NQO1: Life Technologies and Expression Analysis (LTEA) Assay for NAD(P)H dehydrogenase [quinone] 1 (NQO1) using HepaRG (AID 2283526); conditions: mRNA level, 48 h; actives raise or lower the signal
Summary of the method: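 Differentiated human HepaRG cells in serum-free induction medium, dosed in duplicate for 48 h at 8 half-log concentrations up to 100 uM in 0.5% DMSO. NQO1 mRNA by qRT-PCR normalized to ACTB, GAPDH, POLR2A; bidirectional fit versus DMSO baseline.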

[2] = read-out: Nuclear factor erythroid 2-related factor 2 (Homo sapiens) (UniProt Q16236); assay: LTEA_HepaRG_NFE2L2: Life Technologies and Expression Analysis (LTEA) Assay for Nuclear factor erythroid 2-related factor 2 (NFE2L2) Transcription Factor using HepaRG (AID 2283527); conditions: mRNA level, 48 h; actives raise or lower the signal;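 note: TaqMan qRT-PCR transcript level normalised to ACTB GAPDH and POLR2A housekeeping genes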
Summary of the method: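 Differentiated human HepaRG cells, serum-free induction medium, exposed 48 h in duplicate to eight half-log concentrations up to 100 uM in 0.5% DMSO. NFE2L2 mRNA by Fluidigm TaqMan qRT-PCR, normalised to ACTB, GAPDH, POLR2A; bidirectional change versus DMSO.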

[3] = read-out: succinate dehydrogenase complex iron sulfur subunit B (SDHB), SDHB (gene 6390); assay: LTEA_HepaRG_SDHB: Life Technologies and Expression Analysis (LTEA) Assay for succinate dehydrogenase complex iron sulfur subunit B (SDHB) using HepaRG (AID 2283528); conditions: mRNA level, 48 h; actives raise or lower the signal
Summary of the method: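 Readout is SDHB transcript level by qRT-PCR, normalised to three housekeeping genes and fitted bidirectionally against 0.5% DMSO vehicle. Human HepaRG cells were treated for 48 h at up to 100 uM.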

[4] = read-out: solute carrier (SLCO1B1), SLCO1B1 (gene 10599); assay: LTEA_HepaRG_SLCO1B1: Life Technologies and Expression Analysis (LTEA) Assay for solute carrier (SLCO1B1) using HepaRG (AID 2283530); conditions: mRNA level, 48 h; actives raise or lower the signal
Summary of the method: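 SLCO1B1 transcript read by qRT-PCR (Fluidigm arrays), normalized to three housekeeping genes, after 48 h chemical exposure of HepaRG cells; bidirectional concentration-response fitting versus 0.5% DMSO baseline. Eight-point half-log series, maximum 100 uM.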

[5] = read-out: sulfotransferase 2A1 (SULT2A1), SULT2A1 (gene 6822); assay: LTEA_HepaRG_SULT2A1: Life Technologies and Expression Analysis (LTEA) Assay for sulfotransferase 2A1 (SULT2A1) using HepaRG (AID 2283531); conditions: mRNA level, 48 h; actives raise or lower the signal
Summary of the method: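 HepaRG, 48 h chemical exposure, 8-pt half-log curve from 100 uM in 0.5% DMSO, duplicates. Readout: TaqMan qRT-PCR of SULT2A1 mRNA, housekeeping-normalized. Bidirectional fit vs DMSO baseline.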

[6] = read-out: Transforming Growth Factor (TGFA), TGFA (gene 7039); assay: LTEA_HepaRG_TGFA: Life Technologies and Expression Analysis (LTEA) Assay for Transforming Growth Factor (TGFA) using HepaRG (AID 2283532); conditions: mRNA level, 48 h; actives raise or lower the signal
Summary of the method: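 Differentiated HepaRG cells exposed 48 hours in serum-free induction medium, 0.5% DMSO vehicle, 8-point half-log series from 100 uM, in duplicate. TGFA mRNA by TaqMan qRT-PCR, normalised to ACTB, GAPDH, POLR2A; bidirectional fit versus DMSO.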

[7] = read-out: Transforming Growth Factor (TGFB1), TGFB1 (gene 7040); assay: LTEA_HepaRG_TGFB1: Life Technologies and Expression Analysis (LTEA) Assay for Transforming Growth Factor (TGFB1) Transporter using HepaRG (AID 2283533); conditions: mRNA level, 48 h; actives raise or lower the signal
Summary of the method: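 qRT-PCR readout of TGFB1 transcript in HepaRG lysates, normalized to three housekeeping genes; gain or loss of signal fitted relative to 0.5% DMSO vehicle. Exposure: 48 h, 8-point curve from 100 uM, duplicate wells.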

TIMP1, TIMP1 (gene 7076) = assay: LTEA_HepaRG_TIMP1: Life Technologies and Expression Analysis (LTEA) Assay for TIMP1 using HepaRG (AID 2283534); conditions: mRNA level, 48 h; actives raise or lower the signal;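 note: TaqMan qRT-PCR signal normalized to ACTB GAPDH and POLR2A housekeeping genes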
Summary of the method: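 HepaRG, 48 h exposure, 8-pt half-log series from 100 uM in 0.5% DMSO, duplicates; TIMP1 transcript by Fluidigm qRT-PCR, housekeeping-normalized; bidirectional curve fit vs DMSO baseline.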

[8] = read-out: Tumor necrosis factor receptor 1 (TNFRSF1A), TNFRSF1A (gene 7132); assay: LTEA_HepaRG_TNFRSF1A: Life Technologies and Expression Analysis (LTEA) Assay for Tumor necrosis factor receptor 1 (TNFRSF1A) using HepaRG (AID 2283535); conditions: mRNA level, 48 h; actives raise or lower the signal
Summary of the method: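 HepaRG, 48 h plating then 48 h chemical exposure, serum-free induction media; 8-pt CRC from 100 uM, half-log, 0.5% DMSO vehicle, duplicates. Readout: TaqMan qRT-PCR (Fluidigm), housekeeping-gene normalized; bidirectional fit vs DMSO.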

[9] = read-out: Thyroid Hormone Responsive (THRSP), THRSP (gene 7069); assay: LTEA_HepaRG_THRSP: Life Technologies and Expression Analysis (LTEA) Assay for Thyroid Hormone Responsive (THRSP) using HepaRG (AID 2283536); conditions: mRNA level, 48 h; actives raise or lower the signal
Summary of the method: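 Differentiated HepaRG cells treated 48 h in serum-free induction medium with 8 half-log concentrations up to 100 uM (0.5% DMSO), duplicates. THRSP mRNA by TaqMan qRT-PCR normalised to ACTB, GAPDH, POLR2A; bidirectional fit versus DMSO.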

[10] = read-out: Cellular tumor antigen p53 (Homo sapiens) (UniProt P04637); assay: LTEA_HepaRG_TP53: Life Technologies and Expression Analysis (LTEA) Assay for Tumor Protein P53 (TP53) using HepaRG (AID 2283537); conditions: mRNA level, 48 h; actives raise or lower the signal
Summary of the method: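 Read-out is TP53 transcript level by microfluidic qRT-PCR, normalised to three housekeeping genes and fitted bidirectionally against DMSO. Human HepaRG cells received compounds for 48 h, highest concentration 100 uM.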

[11] = read-out: UDP glucuronosyltransferase (UGT1A1), UGT1A1 (gene 54658); assay: LTEA_HepaRG_UGT1A1: Life Technologies and Expression Analysis (LTEA) Assay for UDP glucuronosyltransferase (UGT1A1) using HepaRG (AID 2283538); conditions: mRNA level, 48 h; actives raise or lower the signal
Summary of the method: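 HepaRG cells, 0.5% DMSO vehicle, 48 h exposure in serum-free induction medium to 8-point half-log series topping at 100 uM, in duplicate. UGT1A1 mRNA by Fluidigm qRT-PCR, normalized to ACTB/GAPDH/POLR2A; bidirectional fit versus DMSO.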

[12] = read-out: UDP glucuronosyltransferase (UGT1A6), UGT1A6 (gene 54578); assay: LTEA_HepaRG_UGT1A6: Life Technologies and Expression Analysis (LTEA) Assay for UDP glucuronosyltransferase (UGT1A6) using HepaRG (AID 2283539); conditions: mRNA level, 48 h; actives raise or lower the signal
Summary of the method: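 qRT-PCR readout of UGT1A6 mRNA (normalized to ACTB/GAPDH/POLR2A) in differentiated HepaRG cells after 48 h chemical exposure; 8 concentrations, top 100 uM, half-log steps, 0.5% DMSO. Bidirectional curve fit relative to DMSO baseline.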

[13] = read-out: X-box binding protein 1 (XBP1), XBP1 (gene 7494); assay: LTEA_HepaRG_XBP1: Life Technologies and Expression Analysis (LTEA) Assay for X-box binding protein 1 (XBP1) using HepaRG (AID 2283540); conditions: mRNA level, 48 h; actives raise or lower the signal
Summary of the method: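 HepaRG, 48 h exposure, 8-pt half-log CRC top 100 uM, 0.5% DMSO vehicle, duplicates. Readout: TaqMan qRT-PCR of XBP1 mRNA, housekeeping-normalised (ACTB/GAPDH/POLR2A); bidirectional fit vs DMSO baseline.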

[14] = LTEA_HepaRG_LDH_cytotoxicity: Cytotoxicity Assessment in the Life Technologies and Expression Analysis (LTEA) Assay (AID 2283563; active = hit-call score of the fitted dose curve at least 0.9, where 1 is the maximum)
Summary of the method: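 HepaRG (human liver line), 48 h exposure, 8-pt half-log series from 100 uM, 0.5% DMSO vehicle, duplicates. Read-out: LDH in spent medium. Positive-direction fit vs DMSO baseline.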

[15] = ATG_XTT_Cytotoxicity: Cytotoxicity Assessment in the Attagene TRANS-FACTORIAL HepG2 Assay (AID 2283584; active = hit-call score of the fitted dose curve at least 0.9, where 1 is the maximum)
Summary of the method: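 XTT readout of cell number in transfected HepG2 cells, 24 h post-dosing; DMSO serves as negative control and baseline, with activity taken as loss of viability signal.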

[16] = TOX21_p53_BLA_p2_viability: Viability Assessment in the Tox21 HCT-116 p53 Agonism Beta-lactamase Assay, Phase 2 (AID 2283591; active = hit-call score of the fitted dose curve at least 0.9, where 1 is the maximum;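 note: compound exposure lasted 16 h at 37 °C; actives lower the ATP signal meaning cytotoxicity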)
Summary of the method: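 HCT116 p53-bla cells, 4000/well, dosed after 5 h plating (217-fold dilution of DMSO stocks) and incubated 16 h at 37C. Viability taken as cellular ATP by CellTiter-Glo luminescence after 30 min RT; signal loss marks cytotoxicity.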

[17] = target: Cellular tumor antigen p53 (Homo sapiens) (UniProt P04637); assay: TOX21_p53_BLA_p2_ratio: Tox21 HCT-116 p53 Agonism Beta-lactamase Assay, Ratio, Phase 2 (AID 2283592; active = hit-call score of the fitted dose curve at least 0.9, where 1 is the maximum)
Chain of Cellular tumor antigen p53 (Homo sapiens) (P04637 whole entry, looked up): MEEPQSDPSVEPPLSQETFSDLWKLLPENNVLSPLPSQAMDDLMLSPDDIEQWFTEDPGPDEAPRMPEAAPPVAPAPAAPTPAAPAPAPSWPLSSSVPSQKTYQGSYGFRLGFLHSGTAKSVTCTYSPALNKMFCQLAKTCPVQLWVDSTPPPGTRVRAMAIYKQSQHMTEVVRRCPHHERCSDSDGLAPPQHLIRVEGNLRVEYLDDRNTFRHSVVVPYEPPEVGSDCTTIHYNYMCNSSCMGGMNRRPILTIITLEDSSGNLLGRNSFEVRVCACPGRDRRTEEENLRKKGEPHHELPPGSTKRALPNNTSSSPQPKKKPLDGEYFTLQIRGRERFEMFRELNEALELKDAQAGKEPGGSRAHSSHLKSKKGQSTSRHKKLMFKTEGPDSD
Summary of the method: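 In this cell-based reporter format, HCT116 cells were dosed with chemicals delivered from DMSO by 217-fold dilution and incubated 16 h at 37C. Emission at 460 and 530 nm after 2 h CCF4-AM loading provided the ratio, fitted upward versus DMSO.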

[18] = TOX21_p53_BLA_p3_viability: Viability Assessment in the Tox21 HCT-116 p53 Agonism Beta-lactamase Assay, Phase 3 (AID 2283593; active = hit-call score of the fitted dose curve at least 0.9, where 1 is the maximum;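 note: cells exposed to compound for 16 h before reading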)
Summary of the method: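 HCT116 cells, 4000/well, dosed 5 h after plating by pin transfer (217-fold dilution from DMSO stock) and incubated 16 h at 37C, 5% CO2. Viability read as ATP luminescence with CellTiter-Glo after 30 min at room temperature.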

Measured: AC50

Chain of Nuclear factor erythroid 2-related factor 2 (Homo sapiens) (Q16236 whole entry, looked up): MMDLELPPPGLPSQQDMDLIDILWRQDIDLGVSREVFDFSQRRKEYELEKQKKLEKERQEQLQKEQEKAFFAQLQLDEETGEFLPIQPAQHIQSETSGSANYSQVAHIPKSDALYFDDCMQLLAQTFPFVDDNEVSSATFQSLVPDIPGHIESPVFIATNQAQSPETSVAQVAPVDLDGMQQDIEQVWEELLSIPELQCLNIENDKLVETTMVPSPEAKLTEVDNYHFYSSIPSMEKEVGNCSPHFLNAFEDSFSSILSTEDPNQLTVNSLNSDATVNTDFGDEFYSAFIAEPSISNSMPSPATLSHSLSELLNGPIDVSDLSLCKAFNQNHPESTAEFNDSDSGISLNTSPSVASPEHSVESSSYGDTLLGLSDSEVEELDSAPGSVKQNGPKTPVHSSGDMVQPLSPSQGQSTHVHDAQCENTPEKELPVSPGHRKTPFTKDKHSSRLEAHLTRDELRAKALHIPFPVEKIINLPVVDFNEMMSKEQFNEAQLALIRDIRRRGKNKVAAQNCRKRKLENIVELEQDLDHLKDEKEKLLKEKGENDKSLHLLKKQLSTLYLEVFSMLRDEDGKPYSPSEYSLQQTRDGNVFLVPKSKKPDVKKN

Clc1ccc(Cl)c(Cl)c1
active: [5] 83.5 µM | [8] 50 µM | [12] 9.92 µM
inactive: [1] | [2] | [3] | [4] | [6] | [7] | TIMP1, TIMP1 (gene 7076) | [9] | [10] | [11] | [13] | [14] | [15] | [16] | [17]

CCC12COCN1COC2
inactive: [1] | [2] | [3] | [4] | [5] | [6] | [7] | TIMP1, TIMP1 (gene 7076) | [8] | [9] | [10] | [11] | [12] | [13] | [14] | [16] | [17]

Nc1ccc(Cc2ccc(N)cc2)cc1
inactive: [1] | [2] | [3] | [4] | [5] | [6] | [7] | TIMP1, TIMP1 (gene 7076) | [8] | [9] | [10] | [12] | [13] | [14] | [15] | [16] | [17]
active: [11] 26.2 µM

CN(C)c1ccccc1
inactive: [1] | [2] | [3] | [4] | [5] | [6] | [7] | TIMP1, TIMP1 (gene 7076) | [8] | [9] | [10] | [11] | [12] | [13] | [14] | [15] | [16] | [18]

ClC1=C(Cl)[C@]2(Cl)[C@H]3[C@H]([C@@H]4C=C[C@H]3C4)[C@@]1(Cl)C2(Cl)Cl
inactive: [1] | [3] | [4] | [5] | [6] | [7] | TIMP1, TIMP1 (gene 7076) | [8] | [10] | [12] | [13] | [14] | [15] | [16]
active: [9] 30.8 µM | [11] 6.68 µM

c1ccc2c(c1)-c1cccc3cccc-2c13
inactive: [1] | [2] | [3] | [4] | [5] | [6] | [7] | TIMP1, TIMP1 (gene 7076) | [8] | [9] | [10] | [12] | [13] | [15] | [16]
active: [11] 16.1 µM
